Reference: PubChem BioAssay (NCATS)
Inconclusive results are not listed. A number with no mark means an inactive call. Active and inactive are the calls of the source. Calls come from the whole dose curve; as a rule, active = well fitted cell-killing curve with a large enough effect; inconclusive = small, poorly fitted or top-dose-only effect, or effect the other way; inactive = no such curve, though single readings can be large or run the other way.

Test: Viability qHTS for spleen associated tyrosine kinase inhibitor (SYKi) drug resistant MV4-11 cells (AID 1963824); note: nearly all actives have a fitted effect of over 35% in size
Conditions: SYKi-resistant MV4-11 viability, CellTiter-Glo, 72 h; series mostly up to 45 µM; viability, % of control: at the top concentration
How it was run: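 CellTiter-Glo luminescence, read 10 min after reagent addition, reports viability after a 72 hr compound exposure. Cells are an MV4-11 line made resistant to SYK inhibition, seeded at 500 per well onto compound-containing plates.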
Potency is the fitted concentration of half-maximal effect.

**Q.** For `CCOC(=O)Nc1nc2ccccc2[nH]1`, which Potency is on record?
**A.** 10.3 µM (active)

**Q.** Which “viability, % of control” value does the source give for `CCC(C)/C=C(C)/C=C/C1=CC2=C(Cl)C(=O)C(C)(OC(C)=O)C(=O)C2=CN1C(CCC(=O)O)C(=O)O` (centres undefined) here?
**A.** 76.2% [at 17.3 µM]

**Q.** For `Cn1cc(S(=O)(=O)c2ccc(Cl)cc2)c2cccc(N3CCNCC3)c21`, which Potency is on record?
**A.** 13 µM (active)

**Q.** Which “viability, % of control” value does the source give for `COc1ccc([C@H]2CNC(=O)C2)cc1OC1CCCC1` here?
**A.** 96.2%

**Q.** With `Cc1cc2occ(CN(C)CCN(C)Cc3cn(-c4cccc(C(F)(F)F)c4)c4ccccc34)c(=O)c2cc1C` as the compound, how does the Potency read?
**A.** 4.61 µM (active)

**Q.** With `C[C@@H]1C[C@@H](O)[C@@]2(CO)C(CO)=CCC[C@@H]2[C@@]12C[C@@H](c1ccoc1)OC2=O` as the compound, how does the “viability, % of control” value read?
**A.** 89.1%

**Q.** With `C=C1C(=O)O[C@@H]2C[C@]3(C)[C@@H](CCC(C)=O)[C@@H]3C[C@H]12` as the compound, how does the Potency read?
**A.** 18.4 µM (active)

**Q.** With `Cc1ccc(NS(=O)(=O)c2cc3c(cc2Cl)CCC(=O)N3)cc1Cl` as the compound, how does the Potency read?
**A.** 9.2 µM (active)

**Q.** For `CC1(C)SC2C(NC(=O)[C@H](C(=O)O)c3ccsc3)C(=O)N2C1C(=O)O` (some centres undefined), which “viability, % of control” value is on record?
**A.** 99.5%

**Q.** For `CN1CCN(C(=O)c2cc3cc(Cl)ccc3[nH]2)CC1`, which Potency is on record?
**A.** 8.2 µM (active)

**Q.** For `C#Cc1cccc(Nc2nc3cc(C(=O)O)ccc3c3cncnc23)c1`, which Potency is on record?
**A.** 2.91 µM (active)

**Q.** Which Potency does the source give for `c1ccc(-c2cnc(Nc3ccc(OCCN4CCCC4)cc3)s2)cc1` here?
**A.** 0.0206 µM (active)

**Q.** With `O=C1CC2(CCCC2)[C@H](O)C(=O)N1CCCCN1CCN(c2ncccn2)CC1` as the compound, how does the “viability, % of control” value read?
**A.** 75.7%

**Q.** Which viability, % of control does the source give for `CC1(C)CC[C@]2(C(=O)O[C@@H]3O[C@H](CO[C@@H]4O[C@H](CO)[C@@H](O)[C@H](O)[C@H]4O)[C@@H](O)[C@H](O[C@@H]4O[C@H](CO)[C@@H](O)[C@H](O)[C@H]4O)[C@H]3O)CC[C@]3(C)C(=CCC4[C@@]5(C)CC[C@H](O[C@@H]6OC[C@@H](O)[C@H](O)[C@H]6O)[C@@](C)(C(=O)O)C5CC[C@]43C)[C@@H]2C1` (some centres undefined) here?
**A.** 108% [at 9.25 µM]
